Screens from PubChem BioAssay.
G9a block: blocks human histone lysine methyltransferase G9a; Q96KQ7; G9a H3K9 monomethylation, AlphaScreen, 2 h; Potency, µM (doses to about 102 µM), hits mostly inhibitors; actives 8.8% (n = 350,000); also: nearly all actives have a fitted effect of over 75% in size
Target sequence (Q96KQ7 913-1193 limits assumed): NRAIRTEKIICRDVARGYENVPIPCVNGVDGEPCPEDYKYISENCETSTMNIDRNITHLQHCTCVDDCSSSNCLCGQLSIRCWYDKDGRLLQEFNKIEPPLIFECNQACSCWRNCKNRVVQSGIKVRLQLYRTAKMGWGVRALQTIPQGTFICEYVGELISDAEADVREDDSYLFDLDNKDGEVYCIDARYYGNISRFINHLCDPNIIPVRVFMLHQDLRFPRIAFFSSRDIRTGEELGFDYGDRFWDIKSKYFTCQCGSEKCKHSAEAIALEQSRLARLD
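Quantitative HTS format: methyltransferase activity on a biotin-tagged H3K9 peptide is measured by AlphaScreen, using a rabbit anti-monomethyl-H3K9 antibody with streptavidin donor and anti-IgG acceptor beads. Final levels are 20 nM enzyme, 500 nM peptide, 20 uM SAM; 2 h RT.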
VDR inhibitor: inhibitors of human vitamin D receptor; P11473; VDR-SRC2-3 peptide fluorescence polarization, 2 h; Potency, µM, usual class: inhibitors; actives 0.93% (n = 400,000); AID 504847
Target sequence (P11473 whole entry, looked up): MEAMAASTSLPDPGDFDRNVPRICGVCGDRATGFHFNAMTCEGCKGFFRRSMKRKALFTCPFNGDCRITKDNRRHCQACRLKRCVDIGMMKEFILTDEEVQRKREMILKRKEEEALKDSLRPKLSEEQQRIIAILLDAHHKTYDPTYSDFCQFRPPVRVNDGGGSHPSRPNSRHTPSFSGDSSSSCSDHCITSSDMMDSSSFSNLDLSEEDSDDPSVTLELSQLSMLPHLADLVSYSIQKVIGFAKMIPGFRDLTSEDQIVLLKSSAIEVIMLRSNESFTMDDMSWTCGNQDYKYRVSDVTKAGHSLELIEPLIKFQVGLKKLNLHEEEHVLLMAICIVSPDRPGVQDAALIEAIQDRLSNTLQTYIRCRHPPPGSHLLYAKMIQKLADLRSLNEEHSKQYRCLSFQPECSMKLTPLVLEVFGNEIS
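Reagent solutions, kept cold and dark, are dispensed first; compounds are then pinned in at 23 nl, plates briefly spun, and incubated 2 h at ambient temperature. Inhibition of VDR–SRC2-3 peptide binding is read by fluorescence polarization.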
JMJD2A Tudor: inhibitors of human JMJD2A Tudor domain; O75164; AlphaScreen JMJD2A-Tudor / H3K4me3 peptide binding; Potency, µM (series often up to 114 µM), usual class: inhibitors; actives 4.4% (n = 390,000); also: nearly all actives have a fitted effect of over 50% in size
BAZ2B block: inhibitors of human BAZ2B bromodomain; Potency, µM (top dose mostly 114 µM), actives largely listed as inhibitors; actives 4.4% (n = 360,000); AlphaScreen BAZ2B-H3K14Ac peptide displacement; Q9UIF8; also: nearly all actives have a fitted effect of over 60% in size
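Complex of BAZ2B and biotin-H3K14Ac (50 nM apiece) forms over 30 min at RT, then faces library compounds up to 110 uM for another 30 min; AlphaScreen beads added, 20 min dark incubation, luminescence read.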
PLK1 PBD block: blocks phosphopeptide binding to human PLK1 polo-box domain | AID 720504 | Potency, µM, most hits filed as inhibitors | actives 2.8% (n = 360,000) | P53350 | Plk1 PBD binding of FITC phosphopeptide, fluorescence polarization; also: series mostly up to about 57 µM; nearly all actives have a fitted effect of over 65% in size
HP1b chromo inh: HP1-beta chromodomain-methylated histone interaction inhibition; P83916; actives 0.56% (n = 390,000); AlphaScreen HP1-beta / biotin-H3K9me3 peptide binding; Potency, µM (highest dose often 114 µM), usual class: inhibitors; also: nearly all actives have a fitted effect of over 70% in size
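Compound inhibition of the preformed complex between 50 nM HP1-beta and 50 nM biotinylated H3K9me3 peptide was read by AlphaScreen. Buffer was PBS pH 7.4 with 0.01% Tween-20. Incubations ran 30 min at room temperature, with 10 ug/mL donor/acceptor beads.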
A number is an active result; n = inactive; u = inconclusive; x = not tested or not shown; [ ] = another dose, or the depositor's remark. Compounds with a hit are over-represented: about 11% of the library has one in this group of screens. Calls follow the shape of the dose curve; as a rule, active = well fitted curve in the direction sought with a large enough effect; inconclusive = small, poorly fitted or top-dose-only effect, or another doubt; inactive = no such curve, though single readings can be large; an effect the other way counts as inactive or inconclusive.

SMILES	G9a block	VDR inhibitor	JMJD2A Tudor	BAZ2B block	PLK1 PBD block	HP1b chromo inh
Cc1cc(O)c(C(=O)/C=C/c2ccccc2)c(=O)o1	u	u	n	n	n	n
O=c1c2ccccc2nc(N2CCN(c3cccc(Cl)c3)CC2)n1-c1ccccc1	n	n	n	x	x	n
O=C(NNC(=S)Nc1ccc(Cl)c(Cl)c1)c1ccccn1	x	u	25µM	4.5µM	n	n
CCOc1ccccc1C(=O)Nc1cc2c(cc1N1CCCCC1)n(C)c(=O)n2C	u	n	n	u	x	n
c1ccc2sc(NCC3CCCO3)nc2c1 (stereo not drawn)	n	n	n	n	n	n
COc1ccc(-c2nnc(SCC(=O)NC3CCCCC3)n2N)cc1	45µM	u	n	n	u	n
COC(CN(C(=O)CCl)C(C(=O)NC1CCCC(C)C1C)c1ccc(C)cc1)OC (stereo not drawn)	50.1µM	n	n	n	n	n
O=C(NC(=S)Nc1nc2c(s1)CSc1ccccc1-2)c1ccccc1	3.5µM	n	n	u	n	n
O=C(O)/C=C\C(=O)Nc1ccc(Oc2ccccc2)cc1	u	n	n	n	n	n
CCCS(=O)(=O)NC(=O)C1(C)CCCN(C(=O)c2cc(F)ccc2C)C1 (stereo not drawn)	x	x	x	x	n	x
COc1cc(/C=C(\C#N)c2nc3ccccc3s2)cc([N+](=O)[O-])c1O	16µM	n	11µM	13µM	21µM	20µM
Cc1c(CCC(=O)O)c(=O)oc2c(C)c3occ(-c4ccc(Br)cc4)c3cc12	44.7µM	n	u	56.2µM	26.7µM	u
CCn1c(-c2ccco2)n[nH]c1=S	3.55µM	n	n[11.4 µM]	n	n	n
COc1cccc(/C(C)=N/NC(=O)c2ccc(N(C)C)cc2)c1	x	n	n	n	n	n
COc1ccc(NC(=O)/C=C/C(=O)O)cc1Cl	n	n	n	n	n	n
CCN(c1ccccc1)C1SC(=O)N(c2ccccc2)C1=O (stereo not drawn)	x	n	n	x	x	n
CCNC(=O)C1CCN(S(=O)(=O)c2ccc(F)cc2)CC1	n	u	25µM	n	21µM	n
CCc1nnc(NC(=O)C2Cc3ccccc3CN2S(=O)(=O)c2c(C)c(C)cc(C)c2C)s1 (stereo not drawn)	u	n	n	n	n	n
Fc1cccc(Cc2c(C3CCCCC3)nc3ccc(Br)cn23)c1	x	x	x	x	n	x
CCn1nc(C(=O)NCc2nnc3ccccn23)c2ccccc2c1=O	u	n	n	n	n	n
c1coc(-c2cc(C3CCNCC3)[nH]n2)c1	u	n	n	n	n	n
c1nc(NCCN2CCOCC2)c2sc3nc(N4CCOCC4)c4c(c3c2n1)CCC4	50.1µM	n	n	n	n	n
CCOc1ccc(-c2nnc3ccc(SCC(=O)Nc4nc5ccc(C)cc5s4)nn23)cc1	45µM	n	n	n	n	n
Cc1c(C(=O)Nc2ccc(-c3nnc4n3CCCCC4)cc2)oc2c1ccc1ccccc12	50.1µM	n	u	n	n	n
CCC(C)NS(=O)(=O)c1ccc(N)cc1 (stereo not drawn)	n	n	n	n	n	n
SMILES	G9a block	VDR inhibitor	JMJD2A Tudor	BAZ2B block	PLK1 PBD block	HP1b chromo inh
O=C(CO/N=C/c1cccc([N+](=O)[O-])c1)Nc1ccc2ccccc2c1	0.891µM	n	n	u	n	n
CCN(C(=O)CSc1nncn1-c1ccccc1)c1c(N)n(Cc2ccccc2)c(=O)[nH]c1=O	u	n	n	n	n	n
O=C(O)CC1=C(Nc2ccccc2)C(=O)N(c2ccccc2)C1c1ccc(F)cc1 (stereo not drawn)	31.6µM	n	n	n	n	n
Cc1cc(NC(=O)CSc2ccc3nnc(-c4ccccc4)n3n2)no1	u	n	n	n	n	n
COc1ccc2c(Cl)c(C(=O)N/N=C/c3ccc4c(c3)OCO4)sc2c1	n[12.7 µM]	n	n	n	n	n
CCOc1ccc(Nc2nc(N)c([N+](=O)[O-])c(N3CCN(CC)CC3)n2)cc1	n[2.33 µM]	n	u	50.1µM	n	u
C=CCOC(=O)C1=C[C@H](C2CC2)[C@@H](CCCO)[C@H](OCC)O1	n	n	n	n	n	n
O=C(CNC(=O)c1cccc(F)c1)OCC(=O)N1CCCCC1	16µM	n	n	n	n	n
O=C(CSc1ccccc1)N1CCCC(Nc2ccccc2)C1 (stereo not drawn)	n	20µM	15.8µM	n	8.44µM	n
CN(C(=O)c1oc(=O)c2ccccc2c1-c1ccccc1)c1cccc(Cl)c1	n	n	n	u	x	n
COc1cccc(C(=O)c2cn(CC(=O)NCc3ccccc3Cl)c3nc(C)ccc3c2=O)c1	n	n	n	n	x	n
COc1ccc(C(=O)c2c3ccc(OC)cc3[n+]([O-])n2Cc2ccc(C(N)=O)cc2)cc1	n[2.33 µM]	n	u	n	n	n
O=C(O)CCNc1ccc2c(c1)OCCO2	u	n	45µM	n	n	n
COc1ccc2[nH]c(=O)c(CN(Cc3ccco3)Cc3nnnn3Cc3ccccc3)cc2c1	50.1µM	n	n	n	n	n
C(=NN1CCCCCC1)c1ccccc1	x	n	u	x	n	n
CC(C)CCOc1ccc(CO[C@@H]2[C@H]3OC(C)(C)O[C@H]3O[C@@H]2C(O)CO)cc1 (stereo partly drawn)	n	n	n	n	n	n
O=C(Cn1cc(SCc2ccc(F)cc2)c2ccccc21)N1CCCC1	n	n	n	n	x	n
CCC(=O)N/N=C/c1ccc(-c2ccc([N+](=O)[O-])cc2)o1	x	n	n	n	n	n
Cc1ccc(C)c(S(=O)(=O)N2CCN(C(=O)CSc3ccccc3F)CC2)c1	n	n	n	n	n	n
O=C(NCC(=O)N1CCCCCCC1)c1cccc([N+](=O)[O-])c1	1.3µM	n	n	n	n	n
COc1cc(OC)cc(C(=O)NCC(=O)OCC(=O)Nc2ncc(Cl)cc2Cl)c1	71µM	n	n	n	n	n
Cc1cccc(CNc2cc(-c3cccc(C#N)c3)ncn2)c1	x	n	x	x	x	x
O=C(CSc1nc2c([nH]c3ccccc32)c(=O)n1-c1ccccc1)NCc1ccc(F)cc1	n	n	n	n	x	n
O=[N+]([O-])c1ccc(CSc2ccccn2)cc1	n	n	n	n	n	n
COc1cccc2sc(N(Cc3cccnc3)C(=O)C3COc4ccccc4O3)nc12 (stereo not drawn)	n	n	n	n	x	n
Cc1cc(C)nc(NS(=O)(=O)c2cccs2)c1	56.2µM	n	n	n	n	n
Cc1ccc2cc(CN(Cc3ccc4c(c3)OCO4)Cc3nnnn3Cc3ccco3)c(=O)[nH]c2c1C	11µM	n	n	n	n	n
